# Laboratory results: PubChem BioAssay AID1688 (National Center for Advancing Translational Sciences (NCATS), 2009)
# Out of some 220,000 compounds screened, about 2,400 (1.1%) were called active. Another 7% or so got no clear call; they are omitted. The sample as a whole holds a higher share of actives than the screen did. Unmarked numbers belong to inactive results. The call rests on the fitted dose curve; in most records, active means well fitted inhibition curve with a large enough effect; inconclusive means small, poorly fitted or top-dose-only effect, or effect the other way; inactive means no such curve, though single readings can be large or run the other way.
# Assay: qHTS Multiplex Assay to Identify Dual Action Probes in a Cell Model of Huntington: Aggregate Formation (GFP); further: nearly all actives have a fitted effect of over 60% in size
# Details: PC12 HttQ103-GFP aggregates, Acumen cytometry, 40 h; series mostly up to 9.22 µM; activity change, negative = inhibition: at the top concentration
# Summary of the method: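 Read-out: GFP aggregate count by laser scanning cytometer (488 nm excitation, 500-530 nm emission, 1–25 µm objects >6 SD above background). Cells: PC12, inducible HTTex1-Q103-GFP, 100 nM tebufenozide; compounds titrated.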
# On the % scale 0 is the no-effect control and ±100 the full control effect; potency means the concentration at half of the fitted maximal effect.
SMILES,"activity change, negative = inhibition",Potency
CC(=O)Nc1ccc(NC(=O)c2sc3nc4c(c(-c5ccc(C)cc5)c3c2N)CCC4)cc1,16.4% [at 46.1 µM],
COc1ccc(CCN2C(=O)CC(N3CCC(C(N)=O)CC3)C2=O)cc1OC (centres undefined),10.9%,
COc1cc(OC)nc(S(C)(=O)=O)n1,5.84% [at 46.1 µM],
CCOC(=O)N1CCN(C(=O)c2ccc3c(c2)N(Cc2ccc(C)cc2)CCS3)CC1,,11.2 µM (active)
COc1ccc(CS(=O)/C(Cl)=C(/Cl)C(=O)Nc2ccc(OC)nc2)cc1 (centres undefined),,5.01 µM (active)
O=C(Nc1nnc(-c2ccco2)o1)c1ccc(S(=O)(=O)N2CCOCC2)cc1,-4.11% [at 46.1 µM],
O=c1c([N+](=O)[O-])cc(C(F)(F)F)cn1Cc1cccc(Cl)c1,14.6% [at 46.1 µM],
Cn1nc(C(F)(F)F)c(C(=O)Nc2cccc(C(F)(F)F)c2)c1SCc1ccc(Cl)cc1,,12.6 µM (active)
O=P(O)(CN1CCCCCC1)C1Cc2ccccc2C1,-5.67%,
Cc1cccc(NC(=O)CSc2nnc(CCNC(=O)OC(C)(C)C)o2)c1C,-7.25%,
Cn1c(CSCC(=O)Nc2ccccc2)nnc1SCc1ccccc1,-3.46%,
O=C(Nc1ccncc1)c1c(F)cccc1F,,12.6 µM (active)
COc1ccc(N(Cc2ccccc2)S(=O)(=O)c2cccc(C(=O)O)c2)cc1,39.5%,
FC(F)(F)c1cccc(NC(=S)Nc2cccc(Cl)c2)c1,-6.26% [at 46.1 µM],
Cc1ccc(S(=O)(=O)NNC(=S)NC(C)(C)C)cc1,-5.96%,
NC(=O)[C@H]1CC2(CC(c3cccc(NC(=O)[C@H]4CCC(=O)N4)c3)=NO2)CN1C(=O)c1ccccc1C(=O)c1ccccc1 (some centres undefined),-14.4%,
COC(=O)c1sccc1NC(=O)CC1C(=O)NCCN1C(=O)Nc1ccc(F)cc1F (centres undefined),-10.3%,
O=C(CSc1nc2ccccc2[nH]1)c1cccs1,9.78% [at 46.1 µM],
CC(/C=C/c1ccco1)=N/NC(=O)C1COc2ccccc2O1 (centres undefined),4.37%,
CC(C)(C)c1cc(P(=O)(c2ccccc2)c2ccccc2)ccc1O,14.2%,
O=C(CSc1nc(-c2ccco2)cc(C(F)(F)F)n1)N1CCc2ccccc2C1,9.77% [at 46.1 µM],
O=S(=O)(Nc1ccccn1)c1ccc(Oc2ccccc2)cc1,-9.45% [at 46.1 µM],
CC(=O)c1ccc(NC(=S)NC(=O)CC(C)C)cc1,-8.99% [at 46.1 µM],
COc1ccc(C(=O)NC(=S)NNC(=O)CCc2ccccc2)cc1,-24% [at 46.1 µM],

SMILES,"activity change, negative = inhibition",Potency
COc1cccc2c(=O)n(CC(=O)N3CCCCCC3)ccc12,-2.74% [at 46.1 µM],
O=P(O)(O)OC[C@H](O)CO,11.5% [at 46.1 µM],
CCCCSc1nc2ccccc2[nH]1,-0.277%,
Cn1c(=O)c2c(nc(OCc3cccnc3)n2Cc2ccccc2)n(C)c1=O,,12.6 µM (active)
COC(=O)c1cc(S(=O)(=O)N2CCC(C(N)=O)CC2)oc1C,-8.18%,
CC(=O)NC(=O)c1ccccc1O,1.25% [at 46.1 µM],
Cn1c(=O)c2c(nc(NCc3ccccc3)n2CC(N)=O)n(C)c1=O,-3.14%,
COC(=O)c1sccc1NN1C(=O)c2ccccc2C1=O,-15.1%,
O=C(CS(=O)(=O)c1ccc(C(F)(F)F)cn1)NNC(=O)c1ccccc1,-20.9%,
CC(C)n1cnc2c(Nc3cccc(Cl)c3)nc(N(CCO)CCCO)nc21,10.2%,
CCN1/C(=C/c2ccc3ccc(C)cc3[n+]2CC)Sc2ccccc21,,7.94 µM (active)
CCc1cc(CNC(=O)CC2C(=O)NCCN2Cc2ccccc2C(F)(F)F)on1 (centres undefined),-15.2%,
CCn1c(NCCc2ccc(OC)c(OC)c2)nc2c1c(=O)n(C)c(=O)n2C,-18.1% [at 46.1 µM],
CCOC(=O)c1c(-c2ccc(C)cc2)csc1/N=C(\C)C1=C(O)c2ccccc2C1=O,0.394%,
CCOc1ccc(NC(=O)CCC(=O)N/N=C/c2ccc([N+](=O)[O-])s2)cc1,-1.14% [at 46.1 µM],
COCCOCCn1cnc2ccccc21,-19.1% [at 46.1 µM],
COc1ccc(-c2cc(C(F)(F)F)nc(SCCC(=O)NCc3ccco3)n2)cc1,-15.2% [at 46.1 µM],
Cc1cc(N2CCN(Cc3ccc4c(c3)OCO4)CC2)n2ncnc2n1,-6.11% [at 46.1 µM],
CCn1c(SCc2ccc(C)cc2)nnc1-c1nn(-c2ccccc2)ccc1=O,9.93% [at 46.1 µM],
CN(C(=O)CCn1c(=S)oc2ccccc21)C1CCCCC1,-13.5%,
O=C(CSc1n[nH]c(-c2cccnc2)n1)Nc1ccnc2ccccc12,-14.5% [at 46.1 µM],
O=C(CNC(=O)OCc1ccccc1)Oc1cc2oc(=O)cc(-c3ccccc3)c2cc1Cl,,7.08 µM (active)
Cc1ccc2c(c1)c1ncn(CCC3=CCCCC3)c(=O)c1n2C,-3.8% [at 46.1 µM],
Clc1ccc2c(c1)C1=C(C(c3ccncc3)O2)C(c2ccc(Br)cc2)n2ncnc2N1 (centres undefined),,12.6 µM (active)

SMILES,"activity change, negative = inhibition",Potency
COc1ccc(C(=O)N/N=C(\C)CC(=O)Nc2ccc(Cl)cn2)cc1,5.22%,
Brc1ccc(-c2n(-c3ccccn3)c3ccccc3[n+]2-c2ccccn2)cc1,8.85%,
O=C(O)CC1(CC(=O)Nc2cccc(C(F)(F)F)c2)CCCC1,35.4%,
COc1ccc(SCCN2CCN(CC(C)C)CCC2=O)cc1,-1.2%,
Cc1cc(Nc2ccc(Cl)cc2)nc(N2CCOCC2)n1,-1.57%,
CSc1nc(N(C)NC(=O)c2cccc(C)c2)c2ccccc2n1,,1.26 µM (active)
CCc1ccc(S(=O)(=O)NCC(O)COc2ccc(OC)cc2)cc1 (centres undefined),-7.53%,
Fc1ccc2[nH]c3c(N4CCN(Cc5ccc6c(c5)OCO6)CC4)ncnc3c2c1,,3.55 µM (active)
C/C(=N\NC(=O)Cc1ccc(F)cc1)c1ccc(F)cc1,-15.3% [at 46.1 µM],
CSc1nc(C)cc(SC(C(C)=O)C(=O)Nc2ccccc2)n1 (centres undefined),-11.8% [at 46.1 µM],
NCCCCC(N)C(=O)O (centres undefined),-9.12% [at 46.1 µM],
COCc1cc(=O)[nH]c(SC)n1,-34.4%,
NC(=O)Cc1ccc2c(c1)[nH]c1ccccc12,14%,
CCc1c(C)nc2c(-c3ccccc3)c(C)nn2c1Nc1ccc(NC(C)=O)cc1,13.2%,
Cc1nnc(SCC(=O)N2CCc3ccccc3C2)s1,-7.49% [at 46.1 µM],
COc1ccc(NC(=S)NCCNC(C)=O)cc1,12.1% [at 46.1 µM],
Cc1[nH]n(-c2ccccc2)c(=O)c1/C=N/NC(=O)c1ccoc1C,,7.08 µM (active)
CCOC(=O)CSc1nc(C)c(Oc2ccc(Cl)cc2Cl)c(=O)[nH]1,-4.52%,
CN(NC(=O)c1ccccc1F)c1nc(C(F)(F)F)nc2ccccc12,-0.998% [at 46.1 µM],
O=C(Nc1nncs1)c1ccccc1NS(=O)(=O)c1cccs1,-25.2% [at 46.1 µM],
C=CCN(c1ccccc1C(=O)NCC(=O)OCC)S(=O)(=O)c1ccc(C)cc1,-26.8%,
CCOC(=O)c1c(-c2ccc(C)cc2C)csc1NC(=O)CSc1nnnn1C,,11.2 µM (active)
COc1ccccc1N(C)S(=O)(=O)c1ccc(C(=O)NC2CCCCCC2)cc1,21.4%,
Cc1nc(SCC(=O)N2CC(=O)Nc3ccccc32)c2c(C)c(C)sc2n1,4.03% [at 46.1 µM],

SMILES,"activity change, negative = inhibition",Potency
Cc1nc(CNS(=O)(=O)c2cccnc2)cs1,12.4% [at 46.1 µM],
O=C(NNC(=O)c1cnccc1C(F)(F)F)c1ccc(Cl)cc1,-21.6%,
COc1cccc(OC)c1CN(C)C(=O)c1cnccc1C(F)(F)F,0.946%,
CCOC(=O)N1CCN(C(=O)C2CCN(c3ncnc4c3sc3cccc(F)c34)CC2)CC1,,10 µM (active)
OCC(CO)NC1C[C@](O)(CO)[C@@H](O)[C@H](O)[C@H]1O (some centres undefined),-1.34% [at 46.1 µM],
O=C(Nc1cccc(Cl)c1)Nc1ccccc1NS(=O)(=O)c1cccs1,,11.2 µM (active)
Brc1ccc2c(c1)[C@H]1OCC[C@H]1[C@@H](c1cccs1)N2,-17.7%,
Cc1cc(-c2ccc(/C=N/n3cnnc3)o2)c([N+](=O)[O-])cc1C,3.65% [at 46.1 µM],
O=c1c2ccccc2nc2n1C(CSc1ccc(Cl)cc1)CN2 (centres undefined),9.06% [at 46.1 µM],
CN1C(=O)c2ccc(NC(=O)C3CCCCC3)cc2C1=O,3.28% [at 46.1 µM],
Cc1cccc(Cn2c(N3CCN(c4ccccc4)CC3)nc3c2c(=O)n(C)c(=O)n3C)c1,-27.9% [at 46.1 µM],
COc1ccc(-c2nnc(SCC(=O)c3cccs3)o2)c(OC)c1,17.5% [at 46.1 µM],
Cc1nc(CNS(=O)(=O)c2ccc(Oc3ccccc3)cc2)cs1,,10 µM (active)
Cc1c(C(=O)OC(C)C)sc(NC(=O)c2cccnc2)c1C#N,,11.2 µM (active)
O=C(Nc1cccc(C(F)(F)F)c1)c1cnccn1,-11%,
O=[N+]([O-])C(=c1ccc2c(c1)N1C3=C(CCCC3)CC3CCCCC31N=2)[N+](=O)[O-] (centres undefined),-2.2%,
O=C(Nc1cccc(C(F)(F)F)c1)c1cc(Br)cc(Br)c1O,,5.01 µM (active)
COC(=O)c1ccc(Cc2ccccc2)o1,,0.0004 µM (active)
Cc1c(CCC(=O)O)c(=O)oc2cc3occ(-c4ccccc4)c3cc12,-3.15%,
CC(=O)Nc1nc(C)c(-c2csc(Nc3ccc(S(N)(=O)=O)cc3)n2)s1,-10.9%,
NS(=O)(=O)c1ccc(Nc2nc(-c3ccccc3)cs2)cc1,,11.2 µM (active)
CN1CCN(c2nc(Nc3ccc(O)cc3)nc3ccccc23)CC1,-3.21% [at 46.1 µM],
O=c1c([N+](=O)[O-])cccn1Cc1ccc(F)cc1Cl,,10 µM (active)
Cc1cccc(NC(=O)c2sc3nc4c(c(-c5ccco5)c3c2N)CCC4)c1,-5.16% [at 46.1 µM],

SMILES,"activity change, negative = inhibition",Potency
Cc1cc(=O)[nH]c(SCC(=O)Nc2ccc(Br)cc2)n1,-8.52%,
Cc1ccc(-c2ncc(Cl)cc2-c2ccc(S(C)(=O)=O)cc2)cn1,1.61% [at 46.1 µM],
O=C(Nc1ccc(N2CCN(C(=O)c3ccccc3)CC2)c(Cl)c1)c1ncn[nH]1,-29.1%,
CN(NC(=O)c1ccccc1)c1nc2ccccc2nc1C(F)(F)F,-19.7% [at 46.1 µM],
CCC(=O)Nc1ccc(C(=O)Nc2cccc(OC)c2)cc1,0.618% [at 46.1 µM],
Cc1c(Cl)c([N+](=O)[O-])nn1CCCC(=O)Nc1cc(Cl)ccc1Cl,6.08% [at 46.1 µM],
Clc1ncn(CCOc2ccccc2)c1Cl,-7.07%,
O=C(NCc1cccnc1)C(=O)Nc1nc(-c2ccccc2)cs1,-4.94%,
O=C(OCc1ccccc1)c1ccc(O)cc1,6.43% [at 46.1 µM],
CSc1nc2ccc(NC(=O)c3c(F)cccc3F)cc2s1,-18.4% [at 46.1 µM],
Cc1c(NC(=O)C(=O)N/N=C/c2cccs2)c(=O)n(-c2ccccc2)n1C,4.35%,
CC(C)(C)OC(=O)NCCCCCC(=O)N/N=C/c1coc2ccccc2c1=O,-27.8%,
CC(=O)c1cccc(NC(=O)Nc2ccc(C)cc2)c1,-23.6% [at 46.1 µM],
COc1ccc(-c2cc(C(F)(F)F)nc(S(C)(=O)=O)n2)cc1OC,,10 µM (active)
O=c1c2ccccc2nc2n1C(CSc1ccc(F)cc1)CN2 (centres undefined),-9.1% [at 46.1 µM],
O=C(CCC(=O)Nc1ccccc1)N/N=C/c1ccccc1F,10.3% [at 46.1 µM],
O=C(Nc1ccc(Cl)cc1)Nc1ccc(C(=O)N2CCOCC2)cc1,-21.5%,
CC(=O)Nc1cccc(OCC(=O)/C=C2\N(C)c3ccccc3C2(C)C)c1,,11.2 µM (active)
CC(=O)NC(=S)Nc1ccc(NC(=O)c2cccnc2)cc1,-4.87%,
COC(=O)CNc1nc(Cl)nc(N2CCC(C)CC2)n1,3.06%,
CC(=O)NCC(O)c1ccc([N+](=O)[O-])cc1 (centres undefined),-18.6%,
O=C(NC(Nc1nc2ccc([N+](=O)[O-])cc2s1)(C(F)(F)F)C(F)(F)F)c1ccccc1,,0.126 µM (active)
CC1CCCCN1S(=O)(=O)c1ccc(S(=O)(=O)N(CC(=O)Nc2ccccc2)Cc2cccs2)cc1 (centres undefined),-1.27% [at 46.1 µM],
